ChEMBL document CHEMBL3988442, “University of Dundee, Small-Polar-MMV Screening Library” (2021)
Hit rate of the full screen: of about 48,000 compounds, about 13,000 (27%) showed an effect of 50% or more. This is one part of the list.

system: Wolbachia pipientis; assay: Anti-Wolbachia Cell-Based Screen; assay type: functional; parameters: scale not given: in the data most compounds retested in dose-response had high values; conditions: 5 µM

**Q.** How did the “Percent Effect” value turn out when `Cc1c(CNCCCOc2cccnc2)c2ccccc2n1CC(N)=O` was run?
**A.** -2.741%

**Q.** How did the “Percent Effect” value turn out when `O=C(C1CCOCC1)N1C[C@@H]2[C@@H](C1)OCC(=O)N2Cc1ccncc1.O=C(O)C(F)(F)F` was run?
**A.** -1.521%

**Q.** `O=C1CCC(C(=O)N2CCOC(Cc3ccccc3Cl)C2)=NN1` (centres undefined) was tested. Which “Percent Effect” value did it give?
**A.** -0.3624%

**Q.** For `CCOCCC(=O)N1CCCCC1CCn1cccn1` (centres undefined), which “Percent Effect” value is on record?
**A.** -10.55%

**Q.** With `CC(C)N(C)S(=O)(=O)NCc1cccnc1N(C)C` as the compound, how does the “Percent Effect” value read?
**A.** 34.56%

**Q.** `Cc1noc(C)c1-c1n[nH]c2c1CN(S(=O)(=O)c1cccnc1)CC2` was tested. Which “Percent Effect” value did it give?
**A.** 2.189%

**Q.** Which “Percent Effect” value does the source give for `CSCCc1c(-c2ccccc2)ncn1CCNc1cccnc1` here?
**A.** -1.445%

**Q.** With `O=C(O)C(F)(F)F.O=C1CC[C@H]2[C@H](CCN2c2ncccn2)N1c1ccccc1` as the compound, how does the “Percent Effect” value read?
**A.** 99.41%

**Q.** Which “Percent Effect” value does the source give for `CN(C)C(=O)[C@@H]1C[C@@H]2CCN(C3CCOCC3)C[C@H]2O1.O=C(O)C(F)(F)F` here?
**A.** 104.8%

**Q.** For `O=c1cc(CN2CCCC2)nc2n1CCCN(CC1CC1)C2`, which “Percent Effect” value is on record?
**A.** 112.4%

**Q.** `CCCc1cc(CN(C)C2CSCCSC2)n[nH]1` was tested. Which “Percent Effect” value did it give?
**A.** -33.01%

**Q.** How did the “Percent Effect” value turn out when `Cc1ncc(S(=O)(=O)Nc2ccnn2C2CCCCC2)[nH]1` was run?
**A.** -19.02%

**Q.** `O=C1CC(NS(=O)(=O)c2ccc(F)c(Cl)c2)CN1` (centres undefined) was tested. Which “Percent Effect” value did it give?
**A.** 135.6%

**Q.** `c1ccc2c(c1)OCCC2NCc1ccc(N2CCOCC2)cc1` (centres undefined) was tested. Which “Percent Effect” value did it give?
**A.** 6.608%

**Q.** `Cc1csc2ncc(-c3ccnc(N4CCCC[C@@H]4CO)n3)c(=O)n12` was tested. Which “Percent Effect” value did it give?
**A.** 6.094%

**Q.** `CCc1cnc(N2CCC(=O)N(CC3CC3)C(C(C)C)C2)nc1` (centres undefined) was tested. Which “Percent Effect” value did it give?
**A.** -22.71%

**Q.** `Cc1ccoc1C(=O)N1CC[C@@H]2O[C@@H](C)C[C@H]2C1` was tested. Which “Percent Effect” value did it give?
**A.** 0.7135%

**Q.** How did the “Percent Effect” value turn out when `Cc1cc(-c2nc(-c3ccccn3)nn2C2CCN(C)CC2)nc(C)n1` was run?
**A.** -5.062%

**Q.** With `CCCC(O)CN1CCC(=O)N(C)Cc2cc(F)ccc21` (centres undefined) as the compound, how does the “Percent Effect” value read?
**A.** 92.66%

**Q.** With `CNc1nc(C(=O)N2C[C@H]3CC[C@@H]2CN(C2CCOCC2)C3)cs1` as the compound, how does the “Percent Effect” value read?
**A.** -0.4329%

**Q.** With `COC(C)c1noc(CN(C)c2nccnc2C#N)n1` (centres undefined) as the compound, how does the “Percent Effect” value read?
**A.** 3.907%

**Q.** For `Cc1cc(C)cc(N2CCN(C(=O)C3CN(C)C(=O)N3)CC2=O)c1` (centres undefined), which “Percent Effect” value is on record?
**A.** 83.41%

**Q.** With `CCOCCNC(=O)Nc1cccc(-c2nccn2C)c1` as the compound, how does the “Percent Effect” value read?
**A.** -19.42%

**Q.** How did the “Percent Effect” value turn out when `C(=C\c1ccc(CN2CCCC2)cn1)/c1ccccc1` was run?
**A.** -4.188%

**Q.** How did the “Percent Effect” value turn out when `CS(=O)(=O)NC(=O)c1cnc2c(cnn2C2CCCC2)c1` was run?
**A.** -4.215%

**Q.** With `CCC(O)CN1CCN(C(=O)c2ccc(Cn3cccc3)cc2)CC1` (centres undefined) as the compound, how does the “Percent Effect” value read?
**A.** 90.26%

**Q.** How did the “Percent Effect” value turn out when `CN(Cc1ccoc1)C(=O)C1(Oc2ccc(Cl)cc2)CCNCC1` was run?
**A.** 7.031%

**Q.** With `Cn1ncc2c(N3CCN(C(N)=O)CC3)nc(C3CCCC3)nc21` as the compound, how does the “Percent Effect” value read?
**A.** 2.978%

**Q.** `Cn1nc(Cl)cc1C(=O)N1CCC(C(=O)c2nc3ccccc3s2)CC1` was tested. Which “Percent Effect” value did it give?
**A.** 97.43%

**Q.** For `CC(C)c1nc(C2CCCN(c3cnc4ccccc4n3)C2)no1` (centres undefined), which “Percent Effect” value is on record?
**A.** 3.044%

**Q.** `Cc1cnc(CN(Cc2ccc(C#N)cc2F)C2CCN(C)C2)o1` (centres undefined) was tested. Which “Percent Effect” value did it give?
**A.** 0.7186%

**Q.** `CCc1cnc(NCCS(=O)(=O)N(C)C)nc1` was tested. Which “Percent Effect” value did it give?
**A.** -13.3%

**Q.** With `Cc1ccc(C(=O)N2CCO[C@H]3[C@H](OCCN(C)C)CC[C@@H]32)o1.O=C(O)C(F)(F)F` as the compound, how does the “Percent Effect” value read?
**A.** 8.027%

**Q.** How did the “Percent Effect” value turn out when `CC(C)C(=O)N1CCC2(CC1)NC(=O)[C@H]1CN(Cc3cccnc3)C[C@H]12` was run?
**A.** -21.16%

**Q.** How did the “Percent Effect” value turn out when `COc1ccc(S(=O)(=O)Cc2noc(CC(C)C)n2)cc1` was run?
**A.** -2.844%

**Q.** With `COC(=O)c1cccn1C1CCN(Cc2nc3ccccc3o2)CC1` as the compound, how does the “Percent Effect” value read?
**A.** 118.1%

**Q.** With `Cc1nnc2n1CCN(C(=O)c1cnc3c(cnn3C(C)C)c1)C2` as the compound, how does the “Percent Effect” value read?
**A.** -12.78%

**Q.** `O=C(O)C(F)(F)F.O=C(O)C(F)(F)F.c1cncc(C2COC3(CCN(Cc4nccs4)CC3)C2)c1` (centres undefined) was tested. Which “Percent Effect” value did it give?
**A.** 106.4%

**Q.** For `Cc1ccccc1C(=O)N1CCN(c2ccc(-n3cncn3)nn2)CC1`, which “Percent Effect” value is on record?
**A.** 17.86%

**Q.** With `Cc1ccc(-c2nc(CN3CCOC(Cn4cccn4)C3)cs2)o1` (centres undefined) as the compound, how does the “Percent Effect” value read?
**A.** -10.9%

**Q.** `CCN(CC(F)(F)F)C(=O)C1CCCN(Cc2ccccn2)C1` (centres undefined) was tested. Which “Percent Effect” value did it give?
**A.** 10.59%

**Q.** Which “Percent Effect” value does the source give for `CC(C)CSCCN1CCN(S(C)(=O)=O)CC1` here?
**A.** 87.34%

**Q.** With `CC(C)C1CCN(C(=O)NCC(=O)N(C)CC(F)(F)F)CC1` as the compound, how does the “Percent Effect” value read?
**A.** 101.1%

**Q.** Which “Percent Effect” value does the source give for `Cc1cn2c(n1)CCC(NC(=O)CCC(F)(F)F)C2` (centres undefined) here?
**A.** 10.47%

**Q.** How did the “Percent Effect” value turn out when `CC(C)CC(CCO)CNC(=O)N1CCC1(C)C` (centres undefined) was run?
**A.** -13.05%

**Q.** How did the “Percent Effect” value turn out when `O=C(O)C(F)(F)F.c1ccc(-c2ccc3nc(C4CCN(CC5CC5)CC4)nn3c2)cc1` was run?
**A.** 21.53%

**Q.** `O=S1(=O)NCC2(CCCN(Cc3ccccn3)C2)Oc2ncccc21` (centres undefined) was tested. Which “Percent Effect” value did it give?
**A.** 140.3%

**Q.** For `COc1nc2ccccc2cc1CN1CCC(CNS(C)(=O)=O)C1` (centres undefined), which “Percent Effect” value is on record?
**A.** -1.226%

**Q.** For `Cc1cc(-c2nccs2)nc(C2CCN(Cc3ccccn3)CC2)n1`, which “Percent Effect” value is on record?
**A.** 103.9%

**Q.** With `Cc1noc([C@@H]2C[C@H]3OCC[C@H]3N(S(=O)(=O)c3cccnc3)C2)n1.O=C(O)C(F)(F)F` as the compound, how does the “Percent Effect” value read?
**A.** -2.374%

**Q.** Which “Percent Effect” value does the source give for `CC(C)c1nc2n(n1)CC(Nc1ncnc3c1CCC3)CC2` (centres undefined) here?
**A.** -10.8%

**Q.** Which “Percent Effect” value does the source give for `Cc1cc(C(=O)NC(C)c2nnn[nH]2)c2cccc(C)c2n1` (centres undefined) here?
**A.** 0.7589%

**Q.** With `c1cncc(-c2ccnn2CN2CCOCC2)c1` as the compound, how does the “Percent Effect” value read?
**A.** -10.55%

**Q.** Which “Percent Effect” value does the source give for `O=C(Nc1ccc(F)cc1F)N(CCC(F)(F)F)C[C@H](O)CO` here?
**A.** -18.87%

**Q.** For `Cc1nc(C(C)(C)C)sc1C(=O)NCCn1cccn1`, which “Percent Effect” value is on record?
**A.** 3.617%

**Q.** Which “Percent Effect” value does the source give for `O=C(COc1ccccc1Cl)N1CCCC(n2ccnc2)C1` (centres undefined) here?
**A.** 92.71%

**Q.** With `N#CCCNC(=O)CN1CCC(c2cc3ccccc3[nH]2)CC1` as the compound, how does the “Percent Effect” value read?
**A.** 7.04%

**Q.** How did the “Percent Effect” value turn out when `COc1ccc(CNC(=O)NC(C)Cn2cccn2)cc1O` (centres undefined) was run?
**A.** 8.397%

**Q.** With `O=C1NCCCc2[nH]c(-c3nc(C4CCCCC4)no3)nc21` as the compound, how does the “Percent Effect” value read?
**A.** 4.619%
